Experimental data: publication PMC4336329 (PLoS ONE, 2015)
In all, about 310,000 compounds went through this assay and about 14,000 (4.5%) showed an effect of 50% or more. The effect is printed as a negative number. Many of the other results were omitted from the sample, so strong results are more common in it than they were.

Molecular target: human ether-à-go-go-related gene (hERG) potassium channel (human, UniProt Q12809)
Test: primary screen, population patch clamp on CHO cells stably expressing hERG; higher = less effect of the substance
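Also: peak tail current of the secondary pulse compared with the same well before compound.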

Chain of human ether-à-go-go-related gene (hERG) potassium channel (Q12809 whole entry, looked up): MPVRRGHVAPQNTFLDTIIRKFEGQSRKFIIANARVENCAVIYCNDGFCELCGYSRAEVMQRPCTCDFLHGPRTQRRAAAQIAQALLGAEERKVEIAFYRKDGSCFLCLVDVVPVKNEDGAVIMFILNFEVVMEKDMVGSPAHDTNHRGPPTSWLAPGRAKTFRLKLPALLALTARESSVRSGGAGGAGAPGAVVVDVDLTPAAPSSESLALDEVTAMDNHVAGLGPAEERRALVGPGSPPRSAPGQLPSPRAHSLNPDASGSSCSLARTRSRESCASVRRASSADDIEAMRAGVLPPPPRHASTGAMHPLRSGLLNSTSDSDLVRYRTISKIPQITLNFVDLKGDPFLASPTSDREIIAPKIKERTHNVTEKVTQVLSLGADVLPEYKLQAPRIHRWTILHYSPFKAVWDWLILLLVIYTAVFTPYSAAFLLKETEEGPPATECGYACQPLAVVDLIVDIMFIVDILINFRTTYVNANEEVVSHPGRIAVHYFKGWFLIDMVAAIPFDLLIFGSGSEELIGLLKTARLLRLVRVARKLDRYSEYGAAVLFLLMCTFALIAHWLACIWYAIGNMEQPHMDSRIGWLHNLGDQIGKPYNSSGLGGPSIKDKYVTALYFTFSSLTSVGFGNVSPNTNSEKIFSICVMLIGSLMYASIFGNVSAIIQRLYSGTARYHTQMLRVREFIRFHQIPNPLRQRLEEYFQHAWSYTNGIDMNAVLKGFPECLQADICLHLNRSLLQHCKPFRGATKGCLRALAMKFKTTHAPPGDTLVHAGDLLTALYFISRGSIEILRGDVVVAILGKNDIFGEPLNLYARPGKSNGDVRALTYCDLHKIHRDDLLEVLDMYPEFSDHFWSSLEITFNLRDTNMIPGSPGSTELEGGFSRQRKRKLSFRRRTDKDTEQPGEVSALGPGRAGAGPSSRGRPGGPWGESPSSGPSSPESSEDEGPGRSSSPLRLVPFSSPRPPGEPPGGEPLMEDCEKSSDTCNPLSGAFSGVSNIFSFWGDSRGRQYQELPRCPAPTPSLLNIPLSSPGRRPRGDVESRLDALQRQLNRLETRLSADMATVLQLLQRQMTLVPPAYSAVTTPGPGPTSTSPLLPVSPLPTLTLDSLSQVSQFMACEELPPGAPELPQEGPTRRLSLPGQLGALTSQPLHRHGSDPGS

Question: How did the “hERG current change (%, negative = inhibition) at 10uM” value turn out when `c1ccc(CNc2nc(NCc3ccco3)nc(N3CCOCC3)n2)cc1` was run?
Answer: -28.5%

Question: How did the “hERG current change (%, negative = inhibition) at 10uM” value turn out when `CCCCCC(=O)N1CCN(S(=O)(=O)c2ccc3c(c2)OCCO3)CC1` was run?
Answer: -61%

Question: Which “hERG current change (%, negative = inhibition) at 10uM” value does the source give for `CCCN(CCC)CCNC(=O)CCC(=O)Nc1ccc2nc(N3CCN(C)CC3)cc(C)c2c1` here?
Answer: 17.7%

Question: Which “hERG current change (%, negative = inhibition) at 10uM” value does the source give for `COc1ccc(S(=O)(=O)N2CCC(O)(c3ccc(Cl)cc3)CC2)cc1` here?
Answer: 24.2%

Question: `CC1CCN(c2nc(CN3CCCCC3)nc3scc(-c4ccccc4)c23)CC1` was tested. Which “hERG current change (%, negative = inhibition) at 10uM” value did it give?
Answer: -75.5%

Question: Which “hERG current change (%, negative = inhibition) at 10uM” value does the source give for `Cc1ccccc1NC(=O)N1CCN(C/C=C/c2ccccc2)CC1` here?
Answer: -22.7%

Question: Which “hERG current change (%, negative = inhibition) at 10uM” value does the source give for `Cc1nnc(C)c2c(C)n(-c3ccc(Cl)c(N)c3)c(C)c12` here?
Answer: -45%

Question: With `O=C1c2ccccc2C(Nc2ccc3c(c2)OCCO3)N1Cc1ccccc1` (stereo not shown) as the compound, how does the “hERG current change (%, negative = inhibition) at 10uM” value read?
Answer: -18.2%

Question: With `CCOC(=O)c1cn2nc(Oc3ccccc3)ccc2n1` as the compound, how does the “hERG current change (%, negative = inhibition) at 10uM” value read?
Answer: -12.8%

Question: With `CCOc1ccc(S(=O)(=O)N2CCOCC2)cc1NC(=O)CN1C(=O)NC(CC)(c2ccccc2)C1=O` (stereo not shown) as the compound, how does the “hERG current change (%, negative = inhibition) at 10uM” value read?
Answer: -73.5%

Question: For `O=C(CN(CCc1ccccc1)C(=O)Cn1nnc(-c2cccs2)n1)NCc1ccco1`, which “hERG current change (%, negative = inhibition) at 10uM” value is on record?
Answer: -38.7%

Question: `O=C(OCn1nnc2ccccc2c1=O)c1ccc2c(=O)n3c(nc2c1)CCC3` was tested. Which “hERG current change (%, negative = inhibition) at 10uM” value did it give?
Answer: -7.06%

Question: `COc1ccc(CCn2c(SCC(=O)Nc3cc(C)on3)nc3ccccc3c2=O)cc1OC` was tested. Which “hERG current change (%, negative = inhibition) at 10uM” value did it give?
Answer: 0.454%

Question: How did the “hERG current change (%, negative = inhibition) at 10uM” value turn out when `COc1ccc(C(=O)NC2CCN(C(=S)Nc3cccc(C)c3C)CC2)cc1` was run?
Answer: 0.204%

Question: Which “hERG current change (%, negative = inhibition) at 10uM” value does the source give for `CC(C)(C)C1CCC(=NNC(=O)C2COc3ccccc3O2)CC1` (stereo not shown) here?
Answer: 0.995%

Question: For `COCCNC(=O)c1cc(-c2ccccc2)nn1CC1CC(c2cccc([N+](=O)[O-])c2)=NO1` (stereo not shown), which “hERG current change (%, negative = inhibition) at 10uM” value is on record?
Answer: -50.6%

Question: For `c1csc(-c2nc(NCC3CCCO3)c3ccccc3n2)c1` (stereo not shown), which “hERG current change (%, negative = inhibition) at 10uM” value is on record?
Answer: -20.5%

Question: For `Cc1cc(C)cc(NC(=O)N2C3CCCC2CC(NC(=O)C2CC2)C3)c1` (stereo not shown), which “hERG current change (%, negative = inhibition) at 10uM” value is on record?
Answer: 17%

Question: How did the “hERG current change (%, negative = inhibition) at 10uM” value turn out when `COc1cc(C(=O)NC(=S)Nc2ccc3c(c2)OCO3)cc(OC)c1OC` was run?
Answer: 12.1%

Question: How did the “hERG current change (%, negative = inhibition) at 10uM” value turn out when `OC(COC(c1ccccc1)c1ccccc1)CN1CCOCC1` (stereo not shown) was run?
Answer: -5.77%

Question: Which “hERG current change (%, negative = inhibition) at 10uM” value does the source give for `O=C1c2ccccc2C(=O)N1CSc1nnc2c3ccccc3n(CCc3ccccc3)c2n1` here?
Answer: 14.4%

Question: How did the “hERG current change (%, negative = inhibition) at 10uM” value turn out when `CCOC(=O)[C@H]1[C@H]2COc3ccc(C)cc3[C@@H]2N2C(=O)CN(CC3CCCO3)C(=O)[C@@]12C` (stereo partly shown) was run?
Answer: 7.72%

Question: Which “hERG current change (%, negative = inhibition) at 10uM” value does the source give for `CCOC(=O)c1[nH]c2ccc(Br)cc2c1NC(=O)CCN1CCOCC1` here?
Answer: 2.43%

Question: With `CC(C)=CC(=O)O[C@H]1[C@@H]2[C@H](C)C(=O)O[C@@H]2C[C@@H](C)[C@@H]2[C@@H](O)CC(=O)[C@]21C` as the compound, how does the “hERG current change (%, negative = inhibition) at 10uM” value read?
Answer: 22.4%

Question: For `CCC(C(=O)NCc1ccco1)n1nc(C)c2c(C)n(-c3ccccc3)nc2c1=O` (stereo not shown), which “hERG current change (%, negative = inhibition) at 10uM” value is on record?
Answer: -8.91%
